# In all, about 1,300 compounds went through this assay and about 240 (18%) were called active. Inconclusive results (about 8%) are left out. How the calls were made is not given here. These entries were drawn from the full list. Where a call stands in place of a potency, no number is given. Potency and affinity values are given separately.
# Experiment: HepG2 cell cytotoxicity, dose response, cytotoxicity control, cherry-picked samples (AID 1159577)
# Details: HepG2 cytotoxicity counterscreen, plate reader; series mostly up to 19.5 µM
row,Compound,outcome
1,COc1ccc(NC(=O)Nc2ccc3c(c2)[C@H]2C[C@H](CC(=O)N4CCc5ccccc5C4)O[C@H](CO)[C@H]2O3)cc1,inactive
2,COc1ccccc1-c1cccc(-c2nc(C(=O)Nc3nccs3)cc3c2[C@H](CCO)N(C(=O)CC2CC2)C3)c1,inactive
3,CO[C@H]1CN(C)C(=O)c2cc(NS(=O)(=O)c3ccccc3C)ccc2OC[C@H](C)N(C)C[C@H]1C,inactive
4,CC(C)(O)C#Cc1ccc([C@H]2[C@H](CO)N3CCCCN(C(=O)c4ccc(F)cc4)C[C@@H]23)cc1,inactive
5,COc1ccc2c3c(n(C)c2c1)[C@H](CO)N(CC1CC1)CC31CN(C(=O)c2ccc3c(c2)OCO3)C1,inactive
6,CO[C@@H]1CN(C)C(=O)c2ccc(NC(=O)C3CCC3)cc2OC[C@@H](C)N(CC2CCCCC2)C[C@H]1C,inactive
7,CO[C@@H]1CN(C)C(=O)c2cc(NC(=O)c3ccccc3F)ccc2OC[C@H](C)N(C(=O)c2ccccc2F)C[C@@H]1C,inactive
8,C[C@H](CO)N1C[C@H](C)[C@@H](CN(C)C(=O)Nc2cccc3ccccc23)Oc2ccc(NC(=O)Cc3cn(C)c4ccccc34)cc2C1=O,inactive
9,C[C@H](CO)N1C[C@H](C)[C@@H](CN(C)S(=O)(=O)c2ccc(C(F)(F)F)cc2)OCc2ccccc2-c2c(n(C)c3ccccc23)C1=O,inactive
10,N#C[C@@H]1[C@H](c2ccccc2-c2cccc(F)c2)[C@@H](CO)N1C(=O)C1CCCC1,inactive
11,CC(C)(C)[S@@](=O)N1Cc2cc(C(=O)N[C@@H]3CCN(Cc4ccccc4)C3)nc(-c3cccc(-c4cccnc4)c3)c2[C@H]1CCO,inactive
12,COCc1cn([C@@H]2C[C@@H]3O[C@H](CO)CC[C@@H]3O[C@@H]2CCc2ccc(-c3ccc(OC)cc3)cc2)nn1,inactive
13,CCCNC(=O)Nc1ccc2c(c1)C(=O)N(C)C[C@@H](OC)[C@H](C)CN(C(=O)C1CCOCC1)[C@@H](C)CO2,inactive
14,COc1ccc(NC(=O)N(C)C[C@@H]2Oc3cc(-c4ccc(C)cc4)ccc3S(=O)(=O)N([C@H](C)CO)C[C@@H]2C)cc1,inactive
15,C[C@H]1CN([C@@H](C)CO)S(=O)(=O)c2ccc(C#Cc3ccccc3)cc2O[C@@H]1CN(C)S(=O)(=O)c1cn(C)cn1,inactive
16,COc1cccc(CN2CCCCN3[C@H](CO)[C@@H](c4ccc(C#Cc5cccnc5)cc4)[C@@H]3C2)c1,inactive
17,COc1ccc(NC(=O)N2CCCCN3[C@H](CO)[C@H](c4ccc(C#Cc5ccccn5)cc4)[C@@H]3C2)cc1,inactive
18,O=C(Nc1ccccc1)N1CCCCN2[C@H](CO)[C@H](c3ccc(C#Cc4cccnc4)cc3)[C@@H]2C1,inactive
19,C[C@@H]1CN([C@H](C)CO)C(=O)c2c(c3ccccc3n2C)-c2ccccc2CO[C@@H]1CN(C)C(=O)[C@H](C)c1ccccc1,inactive
20,C[C@@H]1CN([C@H](C)CO)C(=O)c2ccccc2-c2ccccc2CO[C@H]1CN(C)C(=O)Nc1cccc(Cl)c1Cl,inactive
21,C[C@H](CO)N1C[C@H](C)[C@H](CN(C)Cc2ccc(Oc3ccccc3)cc2)Oc2c(NC(=O)c3nc4ccccc4s3)cccc2C1=O,inactive
22,C[C@H](CO)N1C[C@H](C)[C@H](CN(C)S(=O)(=O)c2cccs2)Oc2ccc(NC(=O)Cc3cn(C)c4ccccc34)cc2C1=O,inactive

row,Compound,outcome
1,COc1ccc(C#Cc2ccc3c(c2)O[C@H](CN(C)S(=O)(=O)c2ccccc2F)[C@@H](C)CN([C@H](C)CO)S3(=O)=O)cc1,inactive
2,CC(C)(C)[S@@](=O)N1Cc2cc(C(=O)NCCN3CCCC3)nc(-c3cccc(-c4ccc(C#N)cc4)c3)c2[C@H]1CCO,inactive
3,COCC(=O)Nc1ccc2c(c1)C(=O)N(C)C[C@H](OC)[C@H](C)CN(Cc1cc(F)ccc1F)[C@@H](C)CO2,inactive
4,COc1ccccc1CNC(=O)C[C@H]1C[C@H]2c3cc(NC(=O)Cc4ccncc4)ccc3O[C@H]2[C@H](CO)O1,inactive
5,C[C@H](CO)N1C[C@H](C)[C@H](CN(C)S(=O)(=O)c2ccc(C(F)(F)F)cc2)OCc2ccccc2-c2c(n(C)c3ccccc23)C1=O,inactive
6,C[C@@H]1CN([C@@H](C)CO)C(=O)c2c(c3ccccc3n2C)-c2ccccc2CO[C@H]1CN(C)C(=O)Nc1ccccc1C(F)(F)F,inactive
7,C[C@H]1CN([C@@H](C)CO)C(=O)c2c(c3ccccc3n2C)-c2ccccc2CO[C@@H]1CN(C)C(=O)Nc1cccc(C(F)(F)F)c1,inactive
8,C[C@H](CO)N1C[C@H](C)[C@@H](CN(C)Cc2ccc(-c3ccccc3)cc2)OCc2ccccc2-c2c(n(C)c3ccccc23)C1=O,inactive
9,C[C@H]1CN([C@@H](C)CO)C(=O)c2c(c3ccccc3n2C)-c2ccccc2CO[C@@H]1CN(C)C(=O)Cc1ccccc1,inactive
10,C[C@H]1CN([C@@H](C)CO)C(=O)c2c(c3ccccc3n2C)-c2ccccc2CO[C@@H]1CN(C)Cc1ccc(-c2ccccc2)cc1,inactive
11,COc1ccc(S(=O)(=O)N2CCC3(CC2)CN(Cc2ccncc2)[C@@H](CO)c2[nH]c4cc(OC)ccc4c23)cc1,inactive
12,COc1ccccc1NC(=O)Nc1ccc2c(c1)OC[C@@H](C)N(Cc1ccccc1Cl)C[C@@H](C)[C@H](OC)CN(C)C2=O,inactive
13,CCCN(C)C[C@@H]1Oc2cc(C#Cc3cccnc3)ccc2S(=O)(=O)N([C@@H](C)CO)C[C@H]1C,inactive
14,COc1ccc2c3c([nH]c2c1)[C@H](CO)N(Cc1cc(F)ccc1F)CC31CCN(C(=O)C2CCC2)CC1,inactive
15,C[C@H](CO)N1C[C@H](C)[C@H](CN(C)C(=O)NC2CCCCC2)OCc2ccccc2-c2c(n(C)c3ccccc23)C1=O,inactive
16,CO[C@H]1CN(C)C(=O)c2cc(NC(=O)c3ccccc3F)ccc2OC[C@H](C)N(C(=O)c2ccccc2F)C[C@H]1C,inactive
17,CCC(=O)N1CC2(C1)CN(Cc1cccc(Cl)c1)[C@H](CO)c1c2c2ccc(OC)cc2n1C,inactive
18,N#C[C@@H]1[C@H](c2ccccc2-c2ccccc2F)[C@H](CO)N1C(=O)C1CCOCC1,inactive
19,N#C[C@@H]1[C@@H](c2ccccc2C2=CCCC2)[C@@H](CO)N1C(=O)NC1CCCC1,inactive
20,CC(C)(C)S(=O)N1Cc2cc(C(=O)NCc3ccc(Oc4ccccc4)cc3)nc(-c3cccc(-c4cccc(F)c4)c3)c2[C@@H]1CCO (stereo partly specified),inactive
21,COc1cccc(CNC(=O)c2cc3c(c(-c4cccc(-c5ccncc5)c4)n2)[C@H](CCO)N([S@@](=O)C(C)(C)C)C3)c1,inactive
22,COc1cccc(-c2cccc(-c3nc(C(=O)NCc4ccc(Oc5ccccc5)cc4)cc4c3[C@@H](CCO)N(S(=O)C(C)(C)C)C4)c2)c1 (stereo partly specified),inactive

row,Compound,outcome
1,CN(C)C(=O)c1cccc(-c2cccc(-c3nc(C(=O)NC4CCCCC4)cc4c3[C@@H](CCO)N([S@](=O)C(C)(C)C)C4)c2)c1,inactive
2,C[C@H]1CN([C@@H](C)CO)C(=O)c2c(c3ccccc3n2C)-c2ccccc2CO[C@H]1CN(C)S(=O)(=O)c1ccc(C(F)(F)F)cc1,inactive
3,COCC(=O)N1[C@H](C#N)[C@@H](c2ccccc2-c2ccccc2)[C@H]1CO,inactive
4,COc1ccc2c3c(n(C)c2c1)[C@@H](CO)N(C(=O)c1ccc(F)cc1)CC31CN(C(=O)Nc2ccc(F)cc2)C1,inactive
5,COc1ccc(C#Cc2ccc3c(c2)O[C@@H](CN(C)C(=O)Nc2cccc(OC)c2)[C@@H](C)CN([C@H](C)CO)S3(=O)=O)cc1,inactive
6,O=C(c1ccccn1)N1CC2(C1)[C@@H](c1ccccc1)[C@H](CO)N2Cc1ccc(Cl)cc1,inactive
7,COc1ccc(C#Cc2ccc([C@H]3[C@H]4CN(C(=O)c5ccc(F)cc5)CC(=O)N4[C@H]3CO)cc2)cc1,inactive
8,C[C@H](CO)N1C[C@H](C)[C@@H](CN(C)C(=O)Nc2ccc(F)cc2)OCc2ccccc2-c2c(n(C)c3ccccc23)C1=O,inactive
9,CCC(=O)N1CC2(C1)CN(C(=O)Nc1ccccc1F)[C@H](CO)c1[nH]c3cc(OC)ccc3c12,inactive
10,COc1ccc2c3c([nH]c2c1)[C@@H](CO)N(C(=O)c1cccc(F)c1)CC31CCN(C(=O)c2ccccc2)CC1,inactive
11,CCC(=O)N1CC2(CCN(C(=O)Nc3ccccc3F)CC2)c2c([nH]c3cc(OC)ccc23)[C@H]1CO,inactive
12,COc1ccc2c3c([nH]c2c1)[C@@H](CO)N(C(=O)Cc1ccccc1)CC31CCN(C(=O)Cc2ccccc2)CC1,inactive
13,COc1cccc(-c2ccc3c(c2)[C@@H]2[C@@H](CCN2C(=O)C2CCCC2)[C@H](CO)N3)c1,inactive
14,CN(C)c1ccc2c(c1)[C@@H]1C[C@@H](CC(=O)N3CCc4ccccc4C3)O[C@@H](CO)[C@@H]1O2,inactive
15,O=C(c1ccc(F)cc1)N1CC(=O)N2[C@H](CO)[C@H](c3ccc(C#Cc4ccc(F)cc4)cc3)[C@H]2C1,inactive
16,CCC(=O)N1CCC2(CC1)CN(Cc1cc(F)ccc1F)[C@@H](CO)c1[nH]c3cc(OC)ccc3c12,inactive
17,COc1cccc(C#Cc2ccc([C@@H]3[C@@H](C#N)N(C(=O)C4CCCCC4)[C@H]3CO)cc2)c1,inactive
18,COc1ccccc1C#Cc1ccc([C@H]2[C@@H](C#N)N(C(=O)C3CCCCC3)[C@H]2CO)cc1,inactive
19,COc1cccc(C#Cc2ccc([C@H]3[C@@H](C#N)N(C(=O)C4CCCC4)[C@@H]3CO)cc2)c1,inactive
20,COc1ccccc1C#Cc1ccc([C@@H]2[C@H](C#N)N(C(=O)C3CCCC3)[C@H]2CO)cc1,inactive
21,COCC(=O)N1CC2(C1)CN(Cc1ccccc1F)[C@@H](CO)c1[nH]c3cc(OC)ccc3c12,inactive
22,C[C@H](CO)N1C[C@H](C)[C@@H](CN(C)C(=O)C2CCCCC2)Oc2ncc(/C=C/c3ccccc3)cc2C1=O,inactive
